Data reported in PubChem BioAssay (NCI).
This is part of a sample that, as a whole, favours compounds with a hit. Of some 83,000 tested, about 20% had one in any assay.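 48-hour exposure, single concentration, 96-well plates; percent growth endpoint where 0 means no net growth. Active: below 10.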 Unmarked numbers belong to inactive results. Calls of active or inactive are those of the source.

Columns and labels:
Test in all cases: NCI-60 one-dose screen, 48 h (100 = growth as untreated, 0 = no growth, -100 = all killed)
Settings in all cases: 10 µM unless noted
NCI-H23 lung = test system: NCI-H23 lung
NCI-H226 lung = test system: NCI-H226 lung
NCI-H322M lung = test system: NCI-H322M lung
HOP-62 NSCLC = test system: HOP-62 NSCLC
NCI-H460 lung = test system: NCI-H460 lung
HOP-92 NSCLC = test system: HOP-92 NSCLC
NCI-H522 lung = test system: NCI-H522 lung
A549/ATCC NSCLC = test system: A549/ATCC NSCLC
786-0 renal = test system: 786-0 renal
COLO 205 colon = test system: COLO 205 colon

SMILES | growth (NCI-H23 lung) | growth (NCI-H226 lung) | growth (NCI-H322M lung) | growth (HOP-62 NSCLC) | growth (NCI-H460 lung) | growth (HOP-92 NSCLC) | growth (NCI-H522 lung) | growth (A549/ATCC NSCLC) | growth (786-0 renal) | growth (COLO 205 colon)
COc1ccc2c(c1)nnc1c3cccnc3[nH]c21 | 25.5% | 19.7% | 43.3% | 6.44% (active) | -49.4% (active) | -36.5% (active) | -34.4% (active) | 40.8% | -37.2% (active) | -62.3% (active)
Cl[C@@H]1CCO[C@H](c2cc3ccccc3c3ccccc23)C1 | 95.5% | 89.8% | 94.6% | 98.8% | 99% | 89.1% | 82.6% | 93.6% | 88.7% | 104%
CCC1CN2C(=N1)c1ccccc1-c1cc(Cl)ccc12 (stereo not given) | 23.4% | -40.2% (active) | 28.3% | 5.88% (active) | -18.9% (active) | -12.2% (active) | -28.5% (active) | -21.7% (active) | -35.4% (active) | 18.4%
CCCCCCCCCCCCCCCCCCNCc1ccc(Cl)cc1 | -65.4% (active) | 4.03% (active) | 9.39% (active) | -77.7% (active) | -71.6% (active) | -78% (active) | -82.5% (active) | -80.7% (active) | -75.1% (active) | -83.9% (active)
O=S(=O)(O)c1ccc(F)cc1 | 96.1% | 103% | 97.3% | 92.6% | 111% | 116% | 82.8% | 101% | 103% | 114%
COc1ccc2c(c1)OC(N)=C(C#N)C2c1ccc(F)c(F)c1 (stereo not given) | 48.2% | 69.2% | 51.4% | 44.9% | 14.4% | 76.3% | -12.6% (active) | 37.1% | 41.4% | 10.3%
COc1cc(Nc2ncccc2C(=O)Nc2nc3ccc(F)cc3s2)cc(OC)c1OC | 55.8% | 57.2% | 90.8% | 40.9% | 74.1% | 45.1% | 50.6% | 65.6% | 22.9% | 118%
CC1(C)N=C(N)N=C(N)N1c1cccc(CCCCc2ccccc2)c1 | 10.8% | 25.9% | 21.6% | -23.5% (active) | 0.878% (active) | -30.8% (active) | -42.1% (active) | -6.95% (active) | -48.4% (active) | -84.7% (active)
Cc1c(NC(=O)c2sc3nc4c(cc3c2N)CN(Cc2ccccc2)CC4)cccc1C(F)(F)F | 72.7% | 65.7% | 73.1% | 35.9% | 18.7% | 77.1% | 10.4% | 53.7% | 84.4% | 21.6%
CC1=C2C(=C[C@@](C)(CO)[C@@H]2OC(=O)N(C)CCN(C)C(=O)OC(C)(C)C)C(=O)[C@](C)(O)C12CC2 | 11.8% | 106% | 59.7% | 9.97% (active) | 3.77% (active) | 8.11% (active) | 57.7% | 10.4% | 65.1% | 40.1%
C#CCn1c(-c2cc(OC)c(OC)cc2Br)nc(-c2ccccc2)c1-c1ccccc1 | 42.5% | 66% | 28.6% | 72.8% | 10.8% | 41.9% | 17.4% | 31.2% | 48.8% | 8.73% (active)
O=C(O)c1ccc(-c2nn(-c3ccc(C(=O)O)cc3)cc2/C=N/Nc2c(F)c(F)cc(F)c2F)cc1 | 96% | 103% | 99.9% | 99% | 114% | 115% | 89.2% | 97.7% | 112% | 111%
CC(C)CCC[C@@H](C)[C@H]1CC[C@H]2[C@@H]3CC=C4N(c5ccccc5)C(=O)CC[C@]4(C)[C@H]3CC[C@]12C | 97.2% | 99.2% | 98.3% | 98.8% | 111% | 60.2% | 94.1% | 97.4% | 93.9% | 97.9%
O=C1C(Cl)=C(Nc2cccc3cc4ccccc4nc23)C(=O)c2ccccc21 | 54.7% | 67.2% | 51% | 45.9% | 18.2% | 74.9% | 22.3% | 29.8% | 50.1% | 12%
FC(F)(F)c1cn(CCN2CCOCC2)c2ncnc(Cl)c12 | 66.1% | 101% | 87.4% | 55.9% | 84.3% | -62.3% (active) | 20.5% | 94.5% | 113% | 76.5%
CC(=O)c1cc2c(N)c(C(=O)Nc3cccc(Cl)c3)sc2nc1C | 91% | 87.3% | 77.7% | 90.4% | 45.7% | 58.3% | 72.9% | 39.3% | 89.1% | 40.7%
COC1=C(OC)C(=O)C=CC1=O | 111% | 107% | 101% | 117% | 118% | 110% | 63.7% | 109% | 103% | 99.8%
Cc1cc(-c2ccccc2)nc2ccccc12 | 90.4% | 90.2% | 103% | 79.8% | 103% | 95.7% | 90.5% | 90.2% | 109% | 96.5%
C[C@H]1C=C(C[C@@H](O)CC#CC#CCCCCC[C@@H](O)[C@H]2CCC(=O)O2)C(=O)O1 | 99.9% | 98.6% | 114% | 94.5% | 118% | 99.9% | 78.7% | 111% | 190% | 115%
c1ccc(CNCCN(CCNCc2ccccn2)Cc2ccc3ccccc3c2)nc1 | 21.5% | -17.9% (active) | 12.2% | -17.4% (active) | -7.2% (active) | -7.66% (active) | 14.1% | -14.5% (active) | -46.4% (active) | -5.97% (active)
O=C(Nc1ccc(-n2cc(-c3ccncc3)c(-c3ccc(O)c(Cl)c3)n2)cc1)Nc1cc(C(F)(F)F)cc(C(F)(F)F)c1 | 47.5% | 87.8% | 51.5% | 71.5% | 49.3% | 2.56% (active) | 79.5% | 53.6% | 50.5% | 28.6%
CCCCNC(=O)Oc1ccc(/C(=C(/CC)Cc2ccccc2)c2ccc(OCCCN(C)C)cc2)cc1 | 91.7% | 92.9% | 83.1% | 96.1% | 63.7% | 43.8% | 88.1% | 69.5% | 71.2% | 20.5%
COc1ccc(/C=C/C(=O)/C=C(/C=C/c2ccc(OC)c(OC)c2OC)OB(F)F)c(OC)c1OC | 37.3% | 75.6% | 91.8% | 70.4% | 43.6% | 79.5% | 16.3% | 55.7% | 14.1% | 7.86% (active)
Cc1nccc2c3ccc(OCc4cn(Cc5ccc(Br)cc5)nn4)cc3n(CCCc3ccccc3)c12 | 82.5% | 88.9% | 85.9% | 62% | 89.5% | 77.9% | 59.4% | 82.6% | 67% | 92.4%
COc1cc(-c2nc(N)n(CC(=O)Nc3ccc(/C(C)=N\O)cc3)n2)cc(OC)c1OC | 95.8% | 94.8% | 94.2% | 94.5% | 106% | 88.2% | 60.8% | 74.2% | 104% | 104%
N#CC(C#N)=C(C#N)c1c[nH]c2ccccc12 | 87.4% | 78.4% | 110% | 81.2% | 92.8% | 41.2% | 57.4% | 80.4% | 82.4% | 73.8%
COc1cc(/C=C/C(=O)N2CCC=CC2=O)cc(OC)c1OC | 62.3% | 109% | 84.3% | 82.8% | 76% | 28.9% | -68.2% (active) | 72.3% | 29.5% | 5.08% (active)
